Results as given in PubChem BioAssay.
Results filed as inconclusive are left out. Calls of active or inactive are those of the source. Unless noted, how the calls were made is not given here.

Key:
[1] = rapamycin-like changes in RPL19A-GFP expression – cell-based, S. cerevisiae, multiplex flow cytometry, primary screen (AID 1862; in the data active means percent of DMSO control GFP below about 86%;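 further: lower values mimic rapamycin by blocking the RPL19A rise seen in DMSO cells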); settings: S. cerevisiae RPL19A-GFP strain, flow cytometry fluorescence, 3 h; at 10 µM; stronger effect = lower value
[2] = TOR pathway GLN3 branch reporter MEP2-GFP changes – S. cerevisiae, multiplex flow cytometry, primary screen (AID 1867;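 active means GFP response, as percent of the DMSO control, above the screen-wide mean plus 3 SD, about 139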;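 further: median GFP channel fluorescence of barcode-gated MEP2-GFP cells measured by flow cytometry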); settings: S. cerevisiae MEP2-GFP strain, 3 h, at 10 µM, stronger effect = higher value
[3] = TOR pathway RTG branch CIT2 reporter changes – S. cerevisiae, GFP fusion, multiplex flow cytometry, primary screen (AID 1870;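 active means percent response above a set limit, the screen-wide mean plus 3 SD, cut at about 130% in these data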;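 further: barcoded CIT2-GFP strain pooled with four other GFP strains with rapamycin as positive control; median GFP fluorescence per well over plate mean of DMSO wells so 100% = DMSO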); settings: S. cerevisiae CIT2-GFP expression, 3 h, at 10 µM, stronger effect = higher value
[4] = TOR pathway LAP4-GFP level changes – S. cerevisiae, multiplex flow cytometry, primary screen (AID 1873;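 active means GFP signal, as percent of the solvent control, above the screen mean plus 3 SD, about 149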); settings: S. cerevisiae LAP4-GFP expression, 3 h, at 10 µM, stronger effect = higher value
[5] = yeast AGP1-GFP level changes, GLN3 branch – cell-based, multiplex flow cytometry, S. cerevisiae, primary screen (AID 1887;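 active means GFP signal above the screen-wide mean plus 3 SD, that is over about 124.5% of the solvent control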;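 further: AGP1-GFP fusion strain of S. cerevisiae within a five-strain barcoded multiplex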); settings: 3 h, at 10 µM, stronger effect = higher value
[6] = reduced mouse 2C T cell binding to pMHC/ICAM-1 vesicles – MLPCN validation set, flow cytometry, LFA-1/ICAM-1 modulator project, pilot screen (AID 2523;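 active means response below a set limit, under 55% cells CD8-positive and vesicle-bound, and CD8 cells' 90th-percentile brightness under 279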;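 on vesicle binding response: mean PE anti-B7-1 fluorescence of CD8+ cells relative to row control; 100% = QL9-loaded vesicles with DMSO vehicle in the same plate row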); settings: 2C mouse CD8+ T cells, at 7 µM, stronger effect = lower value; double positive events: measured here: CD8+/vesicle+ event percentage
[7] = target: Integrin beta-1 (Homo sapiens) + Integrin alpha-4 (Homo sapiens) (UniProt P13612+P05556); assay: alpha4beta1 integrin LIBS antibody binding reduction – U937 cells, HUTS-21 mAb, flow cytometry, validation set, VLA-4 allosteric modulator project, pilot screen (AID 2674;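 active means inhibition above 50%, about 3 SD of the validation set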;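 further: antibody binding induced by the VLA-4 ligand LDV present at three times its Kd; 0% = LDV ligand with antibody and no compound and 100% = antibody without LDV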); settings: HUTS-21 LIBS mAb binding, at 6.7 µM, stronger effect = higher value
Integrin beta-1 (Homo sapiens) + Integrin alpha-4 (Homo sapiens), sequence (P05556 whole entry, looked up): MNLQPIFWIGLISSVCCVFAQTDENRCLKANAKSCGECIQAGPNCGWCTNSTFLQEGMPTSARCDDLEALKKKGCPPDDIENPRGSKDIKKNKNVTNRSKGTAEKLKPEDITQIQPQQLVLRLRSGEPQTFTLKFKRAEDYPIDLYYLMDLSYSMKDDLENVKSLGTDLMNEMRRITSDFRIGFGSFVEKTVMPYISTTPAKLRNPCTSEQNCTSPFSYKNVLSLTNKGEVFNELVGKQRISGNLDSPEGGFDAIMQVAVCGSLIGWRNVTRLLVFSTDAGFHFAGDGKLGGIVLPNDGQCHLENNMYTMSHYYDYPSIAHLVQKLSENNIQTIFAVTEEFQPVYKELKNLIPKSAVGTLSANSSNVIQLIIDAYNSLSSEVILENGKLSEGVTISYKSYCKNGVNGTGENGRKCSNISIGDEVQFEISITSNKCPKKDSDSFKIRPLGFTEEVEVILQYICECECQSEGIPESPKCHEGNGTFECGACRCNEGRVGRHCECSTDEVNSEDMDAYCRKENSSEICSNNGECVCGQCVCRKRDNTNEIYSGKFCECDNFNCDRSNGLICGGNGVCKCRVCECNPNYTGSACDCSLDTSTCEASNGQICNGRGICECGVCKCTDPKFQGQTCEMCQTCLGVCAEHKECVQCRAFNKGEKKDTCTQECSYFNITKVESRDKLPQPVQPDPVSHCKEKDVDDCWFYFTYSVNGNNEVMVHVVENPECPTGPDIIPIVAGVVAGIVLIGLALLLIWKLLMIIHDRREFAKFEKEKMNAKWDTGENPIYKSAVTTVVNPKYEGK
Integrin beta-1 (Homo sapiens) + Integrin alpha-4 (Homo sapiens), sequence (P13612 whole entry, looked up): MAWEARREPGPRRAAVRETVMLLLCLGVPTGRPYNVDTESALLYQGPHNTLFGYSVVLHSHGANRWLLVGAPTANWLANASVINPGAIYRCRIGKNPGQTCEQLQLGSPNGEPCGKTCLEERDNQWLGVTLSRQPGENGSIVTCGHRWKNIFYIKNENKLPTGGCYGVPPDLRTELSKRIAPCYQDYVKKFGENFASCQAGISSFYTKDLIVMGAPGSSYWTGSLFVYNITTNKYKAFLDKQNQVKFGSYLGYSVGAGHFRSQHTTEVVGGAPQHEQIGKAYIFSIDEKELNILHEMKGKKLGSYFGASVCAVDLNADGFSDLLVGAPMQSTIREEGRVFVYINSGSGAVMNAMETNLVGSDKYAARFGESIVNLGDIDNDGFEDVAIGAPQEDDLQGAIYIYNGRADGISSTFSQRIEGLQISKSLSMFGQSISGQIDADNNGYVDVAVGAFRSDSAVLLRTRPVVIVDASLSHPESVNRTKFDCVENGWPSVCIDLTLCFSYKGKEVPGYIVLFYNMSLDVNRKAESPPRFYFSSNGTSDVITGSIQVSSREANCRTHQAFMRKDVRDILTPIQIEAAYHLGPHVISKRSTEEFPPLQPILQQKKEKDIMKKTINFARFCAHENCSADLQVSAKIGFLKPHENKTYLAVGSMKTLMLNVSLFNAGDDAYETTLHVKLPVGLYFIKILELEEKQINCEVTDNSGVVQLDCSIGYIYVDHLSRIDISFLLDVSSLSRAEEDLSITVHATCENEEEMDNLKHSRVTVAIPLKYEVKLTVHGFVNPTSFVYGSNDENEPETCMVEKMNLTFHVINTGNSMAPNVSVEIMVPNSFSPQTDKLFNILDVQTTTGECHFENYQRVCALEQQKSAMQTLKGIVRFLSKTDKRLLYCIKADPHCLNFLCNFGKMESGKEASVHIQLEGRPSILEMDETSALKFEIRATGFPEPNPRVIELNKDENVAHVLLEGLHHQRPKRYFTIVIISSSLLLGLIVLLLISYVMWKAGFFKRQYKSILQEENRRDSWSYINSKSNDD

[8] = calorie-restriction mimetic ROS inhibitors, yeast – validation compound set, pilot screen (AID 2706;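 active means superoxide response below 65% of plate, a cut near 3 SD across the whole screen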;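 further: yeast exposed to compound for one week at 30 degrees C before staining; 100% = mean of all compound wells on the same plate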); settings: S. cerevisiae aging, superoxide DHE fluorescence; at 10 µM; stronger effect = lower value
[9] = target: Beta-adrenergic receptor kinase 1 (Homo sapiens) (UniProt P25098); assay: GRK2 binders displacing RNA aptamer, biochemical, validation, human GRK2, bead flow cytometry (AID 488806;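 active means aptamer binding inhibition above 30%, about 3 SD of noise from non-fluorescent compounds; inactive means inhibition at or below 30%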); settings: bead-bound GRK2, FAM-aptamer displacement, at 10 µM, stronger effect = higher value
Beta-adrenergic receptor kinase 1 (Homo sapiens), sequence (P25098 whole entry, looked up): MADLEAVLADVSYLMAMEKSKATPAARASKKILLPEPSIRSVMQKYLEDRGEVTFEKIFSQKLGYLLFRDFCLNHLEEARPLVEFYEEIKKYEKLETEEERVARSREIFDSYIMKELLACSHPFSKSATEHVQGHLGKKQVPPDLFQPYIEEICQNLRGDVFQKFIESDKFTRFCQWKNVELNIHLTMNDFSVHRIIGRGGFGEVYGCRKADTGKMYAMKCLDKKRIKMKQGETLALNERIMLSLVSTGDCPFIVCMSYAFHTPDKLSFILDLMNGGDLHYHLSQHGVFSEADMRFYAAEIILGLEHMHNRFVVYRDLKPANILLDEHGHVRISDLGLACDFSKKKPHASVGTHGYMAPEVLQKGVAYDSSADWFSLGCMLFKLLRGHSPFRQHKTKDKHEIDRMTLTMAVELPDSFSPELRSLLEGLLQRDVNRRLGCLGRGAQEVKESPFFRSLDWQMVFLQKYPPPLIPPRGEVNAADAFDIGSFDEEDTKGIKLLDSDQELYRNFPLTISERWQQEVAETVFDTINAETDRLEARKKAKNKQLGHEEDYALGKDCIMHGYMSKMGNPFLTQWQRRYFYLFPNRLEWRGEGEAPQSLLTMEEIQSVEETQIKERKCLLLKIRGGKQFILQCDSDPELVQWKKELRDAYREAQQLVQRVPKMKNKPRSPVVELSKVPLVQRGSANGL

[10] = target: Beta-2 adrenergic receptor (Homo sapiens) (UniProt P07550); assay: agonist-induced loss of surface beta2AR – cell-based, FAP fluorogen, flow cytometry, validation set, pilot screen (AID 504459;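 active means percent response above 42, roughly 3 SD of non-fluorescent test compounds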;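 further: agonist-driven loss of surface beta2AR via internalization measured by FAP dye flow cytometry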); settings: Am2.2-beta2AR cells, at 10 µM, stronger effect = higher value
Beta-2 adrenergic receptor (Homo sapiens), sequence (P07550 whole entry, looked up): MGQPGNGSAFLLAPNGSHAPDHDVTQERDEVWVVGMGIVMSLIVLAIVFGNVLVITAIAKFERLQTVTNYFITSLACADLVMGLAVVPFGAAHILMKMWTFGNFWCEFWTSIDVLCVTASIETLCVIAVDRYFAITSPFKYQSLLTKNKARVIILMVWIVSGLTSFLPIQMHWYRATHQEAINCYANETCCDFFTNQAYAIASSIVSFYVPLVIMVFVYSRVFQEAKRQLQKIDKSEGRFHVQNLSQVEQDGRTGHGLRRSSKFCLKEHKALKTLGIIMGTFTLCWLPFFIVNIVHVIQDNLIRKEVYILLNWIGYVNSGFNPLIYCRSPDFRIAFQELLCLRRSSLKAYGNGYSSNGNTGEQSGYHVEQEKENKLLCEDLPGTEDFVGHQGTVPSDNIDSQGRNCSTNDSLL

[11] = target: AP-2 complex subunit beta (Homo sapiens) (UniProt P63010); assay: beta-arrestin/AP2 interaction blockers – biochemical, validation set, GST-AP2 beads, flow cytometry, pilot screen (AID 504541;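 active means inhibition above 54%, about 3 SD of non-fluorescent compounds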;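 further: AP2 carries R879A mutation and is captured from E. coli lysate; bead-bound FITC arrestin peptide fluorescence measuring arrestin peptide binding to AP2; 0% = DMSO wells and 100% = excess unlabeled arrestin peptide control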); settings: FITC arrestin peptide, at 10 µM, stronger effect = higher value
[12] = cytosolic pH regulators acting via V-ATPase – S. cerevisiae, pHLuorin, HTS validation (AID 504600; in the data active means response above about 15%;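 further: plate controls were DMSO for no effect and reference compound for full effect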); settings: V-ATPase proton transport, at 10 µM, stronger effect = higher value
[13] = tested on: anti-desmoglein-3 scFv antibody binding to human DSG3; assay: blockers of pathogenic pemphigus antibody–desmoglein-3 binding – biochemical, validation compound set, bead-based, flow cytometry, pilot screen (AID 588368;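 active means binding below the plate cutoff, the plate median minus 3 SD, with a reading above zero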;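 further: signal is the median channel fluorescence of bead-bound GFP antibody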); settings: Protein G beads, DSG3-Fc, scFv-GFP binding, at 10 µM, stronger effect = lower value
[14] = tested on: Botulinum neurotoxin type F light chain protease (Clostridium botulinum); assay: Clostridium botulinum type F light chain protease inhibitors, microsphere substrate cleavage, validation (AID 588459); settings: multiplex microsphere protease substrate cleavage assay, flow cytometry; at 10 µM; stronger effect = higher value
[15] = target: Botulinum neurotoxin type A (Clostridium botulinum) (UniProt P0DPI0); assay: BoNT/A light chain protease inhibitors, biochemical, multiplex microsphere flow cytometry, validation set (AID 588460); settings: at 10 µM, stronger effect = higher value
Botulinum neurotoxin type A (Clostridium botulinum), sequence (P0DPI0 whole entry, looked up): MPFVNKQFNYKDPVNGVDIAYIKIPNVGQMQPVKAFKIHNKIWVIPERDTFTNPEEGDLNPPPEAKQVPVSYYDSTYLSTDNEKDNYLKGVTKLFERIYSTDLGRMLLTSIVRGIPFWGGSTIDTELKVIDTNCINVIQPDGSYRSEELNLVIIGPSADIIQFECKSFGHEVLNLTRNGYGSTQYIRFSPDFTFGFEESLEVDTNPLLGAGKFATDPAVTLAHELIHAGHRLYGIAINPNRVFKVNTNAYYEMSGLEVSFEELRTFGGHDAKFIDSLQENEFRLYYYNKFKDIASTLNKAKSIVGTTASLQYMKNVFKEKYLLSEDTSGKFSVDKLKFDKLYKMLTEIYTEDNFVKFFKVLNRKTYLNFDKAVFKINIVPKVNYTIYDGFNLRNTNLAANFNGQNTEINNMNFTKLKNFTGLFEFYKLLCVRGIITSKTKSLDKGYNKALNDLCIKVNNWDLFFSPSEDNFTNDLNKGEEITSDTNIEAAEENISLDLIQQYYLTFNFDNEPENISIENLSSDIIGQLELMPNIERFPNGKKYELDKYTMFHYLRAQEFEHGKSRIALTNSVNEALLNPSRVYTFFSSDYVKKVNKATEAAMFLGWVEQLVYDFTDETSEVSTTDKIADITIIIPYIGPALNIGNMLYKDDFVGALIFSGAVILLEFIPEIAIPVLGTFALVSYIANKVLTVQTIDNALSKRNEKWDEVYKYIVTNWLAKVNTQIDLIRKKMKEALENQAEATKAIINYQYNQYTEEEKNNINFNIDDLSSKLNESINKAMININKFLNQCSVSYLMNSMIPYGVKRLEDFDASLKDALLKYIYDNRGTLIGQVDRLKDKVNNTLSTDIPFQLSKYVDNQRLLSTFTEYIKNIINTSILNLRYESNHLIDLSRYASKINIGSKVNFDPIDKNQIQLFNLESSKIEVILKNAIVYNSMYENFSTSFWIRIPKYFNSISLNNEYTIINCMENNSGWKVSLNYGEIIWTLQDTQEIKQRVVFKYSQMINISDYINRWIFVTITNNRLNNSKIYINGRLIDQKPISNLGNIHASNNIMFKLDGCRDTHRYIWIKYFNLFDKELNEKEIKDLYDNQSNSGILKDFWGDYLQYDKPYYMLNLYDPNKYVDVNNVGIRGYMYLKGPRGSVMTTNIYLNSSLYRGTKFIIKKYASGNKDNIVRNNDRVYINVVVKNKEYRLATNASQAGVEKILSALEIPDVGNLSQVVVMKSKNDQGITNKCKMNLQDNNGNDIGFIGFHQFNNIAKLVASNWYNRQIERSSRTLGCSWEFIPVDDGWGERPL

[16] = target: Lethal factor (Bacillus anthracis) (UniProt P15917); assay: Bacillus anthracis lethal factor inhibition, microsphere flow cytometry protease assay, validation at 10 µM (AID 588461); settings: multiplex microsphere protease cleavage assay, stronger effect = higher value
[17] = Nile Red efflux blockade in pump-expressing yeast – validation compound set, multiplex, phenotypic, pilot screen (AID 588506;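 active means efflux inhibition above 0.42, the validation set average plus 4 SD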;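 further: Nile Red retained in cells so higher fluorescence means more efflux inhibition; 0 = negative control wells and 1 = enniatin B 25 µM full block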); settings: S. cerevisiae pump-expressing triplex, Nile Red efflux flow cytometry; at 10 µM; stronger effect = higher value
[18] = target: ATP-binding cassette sub-family B member 6 (Homo sapiens) (UniProt Q9NP58); assay: blockers of ABCB6-driven porphyrin uptake – K562-ABCB6 cells, flow cytometry, validation set, pilot screen (AID 588550;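 active means inhibition above the screen-wide mean plus 3 SD, about 51%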;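 further: 0% = DMSO wells and 100% = benzethonium chloride 70 µM positive control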); settings: K562-ABCB6 porphyrin accumulation, 1 h, at 10 µM, stronger effect = higher value
ATP-binding cassette sub-family B member 6 (Homo sapiens), sequence (Q9NP58 whole entry, looked up): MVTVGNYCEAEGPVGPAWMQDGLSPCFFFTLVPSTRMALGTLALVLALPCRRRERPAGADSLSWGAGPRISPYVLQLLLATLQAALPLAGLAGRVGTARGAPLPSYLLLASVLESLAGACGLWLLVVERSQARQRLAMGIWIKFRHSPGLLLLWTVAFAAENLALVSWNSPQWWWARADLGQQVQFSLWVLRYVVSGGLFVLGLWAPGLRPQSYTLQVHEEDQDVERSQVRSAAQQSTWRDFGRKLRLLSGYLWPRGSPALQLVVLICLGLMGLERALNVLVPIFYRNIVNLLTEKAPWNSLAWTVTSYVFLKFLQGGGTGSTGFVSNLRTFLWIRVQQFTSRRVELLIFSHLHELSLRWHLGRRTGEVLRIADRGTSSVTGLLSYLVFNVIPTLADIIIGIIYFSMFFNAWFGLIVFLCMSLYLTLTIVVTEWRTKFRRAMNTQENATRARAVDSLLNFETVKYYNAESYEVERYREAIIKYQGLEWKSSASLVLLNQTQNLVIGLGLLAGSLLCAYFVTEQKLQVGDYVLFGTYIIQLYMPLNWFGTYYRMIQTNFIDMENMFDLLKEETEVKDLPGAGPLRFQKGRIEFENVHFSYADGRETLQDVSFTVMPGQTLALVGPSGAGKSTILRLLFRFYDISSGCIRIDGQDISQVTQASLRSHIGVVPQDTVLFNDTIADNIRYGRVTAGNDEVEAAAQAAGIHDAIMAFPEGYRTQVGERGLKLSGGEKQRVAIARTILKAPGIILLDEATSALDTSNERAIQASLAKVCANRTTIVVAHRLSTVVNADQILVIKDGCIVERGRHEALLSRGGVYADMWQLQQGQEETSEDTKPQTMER

[19] = AML differentiation inducers, ER-HoxA9 marrow cells – cell-based, GFP/MAC1 double positive, flow cytometry, validation set, primary screen (AID 588685;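 active means differentiation response of at least 50%, scaled between solvent and reference control, from cells with both markers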;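 further: compound exposure lasts four days before antibody staining and flow analysis; 0% = DMSO wells and 100% = 5 µM fulvestrant positive control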); settings: stronger effect = higher value

CC1CCC[C@H](O)CCCCCc2cc(O)cc(O)c2C(=O)O1 (stereo not given in full)
62.7%: double positive events [6]
active: efflux inhibition (fraction of control) [17] 0.69
inactive: percent of DMSO control GFP [1] 102% | GFP response vs DMSO [2] 99.7% | percent response of DMSO control [3] 106% | GFP response vs DMSO [4] 114% | GFP response, % of DMSO [5] 109% | vesicle binding response [6] 174% | inhibition [7] 19% | superoxide response (% of plate) [8] 111% | aptamer binding inhibition [9] -3% | response [10] -2.64% | inhibition [11] -18.8% | response [12] 6.16% | binding (% of control) [13] 106% | inhibition [14] -0.6% | inhibition [15] 0.6% | inhibition [16] -2.4% | inhibition [18] -7% | differentiation response [19] -4.57%

C[N+]1(C)CCOC(O)(c2ccc(-c3ccc(C4(O)C[N+](C)(C)CCO4)cc3)cc2)C1 (stereo not given)
64.9%: double positive events [6]
inactive: percent of DMSO control GFP [1] 94.6% | GFP response vs DMSO [2] 126% | percent response of DMSO control [3] 101% | GFP response vs DMSO [4] 76.5% | GFP response, % of DMSO [5] 88% | vesicle binding response [6] 192% | inhibition [7] 9.37% | superoxide response (% of plate) [8] 113% | aptamer binding inhibition [9] -3% | response [10] -10.1% | inhibition [11] 1.77% | response [12] 2.1% | binding (% of control) [13] 101% | inhibition [14] 1.7% | inhibition [15] 0.1% | inhibition [16] 0.5% | efflux inhibition (fraction of control) [17] 0.19 | inhibition [18] 15% | differentiation response [19] 2.46%

C[N+](C)(C)Cc1ccccc1
inactive: percent of DMSO control GFP [1] 103% | GFP response vs DMSO [2] 105% | percent response of DMSO control [3] 106% | GFP response vs DMSO [4] 109% | GFP response, % of DMSO [5] 110% | vesicle binding response [6] 147% | inhibition [7] -14.5% | superoxide response (% of plate) [8] 89.2% | aptamer binding inhibition [9] -1% | response [10] -3.98% | inhibition [11] 3.88% | response [12] -0.83% | binding (% of control) [13] 103% | inhibition [14] 1.5% | inhibition [15] 0.6% | inhibition [16] 4.6% | efflux inhibition (fraction of control) [17] 0.245 | inhibition [18] 1% | differentiation response [19] -14.8%
64.9%: double positive events [6]

C[N+]1(C)C2CCC1CC(OC(=O)C(CO)c1ccccc1)C2 (stereo not given)
inactive: percent of DMSO control GFP [1] 106% | GFP response vs DMSO [2] 99.3% | percent response of DMSO control [3] 112% | GFP response vs DMSO [4] 88.1% | GFP response, % of DMSO [5] 105% | vesicle binding response [6] 233% | inhibition [7] -6.68% | superoxide response (% of plate) [8] 105% | aptamer binding inhibition [9] 5% | response [10] -0.63% | inhibition [11] 6.92% | response [12] -1.74% | binding (% of control) [13] 98% | inhibition [14] -5.3% | inhibition [15] -0.6% | inhibition [16] 2.6% | efflux inhibition (fraction of control) [17] 0.05 | inhibition [18] -4% | differentiation response [19] -6.6%
61.8%: double positive events [6]

Nc1ccncc1
61%: double positive events [6]
inactive: percent of DMSO control GFP [1] 97.9% | GFP response vs DMSO [2] 119% | percent response of DMSO control [3] 111% | GFP response vs DMSO [4] 77.6% | GFP response, % of DMSO [5] 99.6% | vesicle binding response [6] 218% | inhibition [7] -0.33% | superoxide response (% of plate) [8] 94.5% | aptamer binding inhibition [9] 1% | response [10] -11.6% | inhibition [11] -14.8% | response [12] -2.33% | binding (% of control) [13] 108% | inhibition [14] 2.4% | inhibition [15] -0.4% | inhibition [16] -3% | efflux inhibition (fraction of control) [17] -0.02 | inhibition [18] 13% | differentiation response [19] 4.09%

c1ccc2c3c([nH]c2c1)CNCC3
55.3%: double positive events [6]
inactive: percent of DMSO control GFP [1] 100% | GFP response vs DMSO [2] 104% | percent response of DMSO control [3] 106% | GFP response vs DMSO [4] 111% | GFP response, % of DMSO [5] 105% | vesicle binding response [6] 82.8% | inhibition [7] -19.9% | superoxide response (% of plate) [8] 113% | aptamer binding inhibition [9] -5% | response [10] -12.8% | inhibition [11] -0.49% | response [12] 0.12% | binding (% of control) [13] 181% | inhibition [14] -9.7% | inhibition [15] 0.1% | inhibition [16] -60.3% | efflux inhibition (fraction of control) [17] 0.395 | inhibition [18] -82% | differentiation response [19] -0.18%

CN1CCN(C(=O)OC2c3nccnc3C(=O)N2c2ccc(Cl)cn2)CC1 (stereo not given)
inactive: percent of DMSO control GFP [1] 99.9% | GFP response vs DMSO [2] 112% | percent response of DMSO control [3] 92.9% | GFP response vs DMSO [4] 117% | GFP response, % of DMSO [5] 106% | vesicle binding response [6] 6590% | inhibition [7] 9.13% | superoxide response (% of plate) [8] 111% | aptamer binding inhibition [9] 2% | response [10] -5.78% | inhibition [11] 0.51% | response [12] -1.22% | binding (% of control) [13] 100% | inhibition [14] 4.3% | inhibition [15] -0.8% | inhibition [16] 1.7% | efflux inhibition (fraction of control) [17] -0.03 | inhibition [18] 5% | differentiation response [19] -13.6%
58.9%: double positive events [6]

NC(=O)CN1CCCC1=O
54.5%: double positive events [6]
inactive: percent of DMSO control GFP [1] 95% | GFP response vs DMSO [2] 113% | percent response of DMSO control [3] 118% | GFP response vs DMSO [4] 73.2% | GFP response, % of DMSO [5] 91% | vesicle binding response [6] 191% | inhibition [7] 3.55% | superoxide response (% of plate) [8] 95.8% | aptamer binding inhibition [9] -4% | response [10] -20.5% | inhibition [11] -5.52% | response [12] 0.81% | binding (% of control) [13] 105% | inhibition [14] 1.5% | inhibition [15] 0.4% | inhibition [16] 1.1% | efflux inhibition (fraction of control) [17] -0.09 | inhibition [18] 4% | differentiation response [19] -1.64%
